Source: PubChem (National Center for Advancing Translational Sciences (NCATS))
Tau ThT inhib – blocks human tau fibril formation measured by thioflavin T. P10636. recombinant tau K18 P301L, heparin-induced fibrillization, ThT fluorescence. Potency, µM (highest dose often 57.4 µM), for the others: at the highest dose activity, negative = inhibition, hits mostly inhibitors. actives 2.1% (n = 270,000); note: potency is the fitted concentration of half-maximal effect; nearly all actives have a fitted effect of over 55% in size
Target sequence (P10636 561-689 P618L limits assumed): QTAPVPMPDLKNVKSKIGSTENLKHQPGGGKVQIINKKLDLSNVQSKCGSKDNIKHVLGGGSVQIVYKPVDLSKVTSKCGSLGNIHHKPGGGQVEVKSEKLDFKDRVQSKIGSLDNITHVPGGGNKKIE
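Using a mix of unlabeled (15 uM) and Alexa 594-labeled (0.24 uM) tau K18 P301L, heparin-triggered fibrillization over 6 hr at 37 C was scored by ThT fluorescence.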
Tau fluor cs – counter-screen for tau fibril formation inhibitors. actives 0.93% (n = 280,000). Potency, µM (series often up to 57.7 µM), without a hit: top-dose activity change, negative = decrease. tau K18 P301L (four-repeat tau fragment) Alexa594 fluorescence, heparin fibrillization; note: potency is the fitted concentration of half-maximal effect; nearly all actives have a fitted effect of over 55% in size
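Human K18 P301L tau (15 uM unlabeled plus 0.24 uM Alexa 594-labeled, final) in 100 mM sodium acetate pH 7 was mixed with compound and 20 uM heparin and incubated 6 hr at 37 C.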
Sfp PPTase inh – Sfp phosphopantetheinyl transferase inhibition. Potency, µM, inactives show largest response in the series, negative = inhibition, hits mostly inhibitors. AID 1490. Q9F4F7. Biochemical Sfp PPTase activity, qHTS. actives 3.5% (n = 310,000);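 note: the enzyme is Sfp with the accession as filed and its product quenches rhodamine fluorescence; potency is the fitted concentration of half-maximal effect; 0% = enzyme reaction without inhibitor and -100% = no enzyme wells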
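Buffer: 50 mM Hepes-Na pH 7.6, 10 mM MgCl2, 0.01% Nonidet P-40, 0.01% BSA. Enzyme 15 nM, pre-exposed to compound 15 min; substrates then added and fluorescence change tracked over 30 min.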
G9a block – inhibitors of human histone lysine methyltransferase G9a; Q96KQ7; G9a H3K9 monomethylation, AlphaScreen, 2 h; Potency, µM (titrated, usually from 102 µM), for the others: at the highest dose activity, negative = inhibition, usual class: inhibitors; actives 8.8% (n = 350,000); AID 504332; note: potency is the fitted concentration of half-maximal effect; nearly all actives have a fitted effect of over 75% in size
Target sequence (Q96KQ7 913-1193 limits assumed): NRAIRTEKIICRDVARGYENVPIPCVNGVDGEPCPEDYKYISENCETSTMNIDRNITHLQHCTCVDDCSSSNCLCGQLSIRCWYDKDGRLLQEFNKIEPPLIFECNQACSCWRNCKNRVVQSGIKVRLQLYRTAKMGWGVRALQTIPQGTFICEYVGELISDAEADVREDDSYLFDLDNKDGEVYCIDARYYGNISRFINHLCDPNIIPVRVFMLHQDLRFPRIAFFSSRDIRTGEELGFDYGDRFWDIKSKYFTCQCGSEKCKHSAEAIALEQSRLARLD
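AlphaScreen detection with an anti-monomethyl H3K9 antibody quantified product after a 2 h room-temperature reaction containing 500 nM biotinylated H3K9 peptide, 20 µM SAM and 20 nM enzyme, which had been preincubated 15 min with compound.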
Coupling enz – coupling enzyme interference in Giardia aldolase counter-screen. coupling enzyme system counterscreen, AmpLite Red fluorescence. activity change, negative = inhibition, % at 58.2 µM, hits read low. actives 0.67% (n = 290,000). AID 2472; in the data active = activity change below about -30%
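Final compound at 57.5 uM, incubated 10 min at RT with coupling enzyme reagent (glyceraldehyde-3-phosphate), then 20 min with substrate and AmpLite Red detection. Fluorescence read at 525/598 nm; tests interference with the coupling assay, not aldolase inhibition.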
Tau fibril FP – blocks human tau fibril formation measured by polarization; P10636; K18 P301L tau heparin fibrillization, Alexa594 FP, 6 h; Potency, µM (highest dose often 57.7 µM), inactives show at the top dose activity, negative = inhibition, usual class: inhibitors; actives 0.39% (n = 280,000); AID 1468; note: potency is the fitted concentration of half-maximal effect; nearly all actives have a fitted effect of over 55% in size
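Human K18 P301L fragment (15 uM unlabeled plus 0.24 uM Alexa 594-labeled) in 100 mM sodium acetate pH 7 with compound, aggregation induced by 20 uM heparin for 6 hr at 37 C. ThT (30 uM) added for 1 hr, then Alexa 594 FP read.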
* marks the source's active call; other numbers are inactive results; u = inconclusive; x = not tested or not shown; ! = a repeat was not active; [ ] = dose if it differs, or a comment. This is a sample that favours compounds with a hit; in the whole collection about 11% have one here. Unless noted, calls come from the whole dose curve; as a rule, active = well fitted curve in the direction sought with a large enough effect; inconclusive = small, poorly fitted or top-dose-only effect, or another doubt; inactive = no such curve, though single readings can be large; an effect the other way counts as inactive or inconclusive. Unless noted, % is set by controls: 0 for no effect and ±100 for the full control effect.

SMILES | Tau ThT inhib | Tau fluor cs | Sfp PPTase inh | G9a block | Coupling enz | Tau fibril FP
Cc1c(C(c2ccc(O)cc2)c2c(O)c3ccccc3oc2=O)c(=O)n(-c2ccccc2)n1C (configuration not stated) | u | -17.6% | -2.7% | -19.6%[59 µM] | 9.6 | 3.9%
N[C@@H](Cc1ccc(N(CCCl)CCCl)cc1)C(=O)O | x | x | u | 7.94µM* | x | x
C[N+](C)(C)CC#CCN1CCCC1=O | -15.5% | -17.3% | 6.7% | 0.631µM* | 2.5 | 2.3%
CC(=O)N1CC[N+](C)(C)CC1 | 3.6% | 3.4% | 0.1% | -3.2%[59 µM] | 6.0 | -4.2%
Cc1ccc(N2C(=O)NC(=O)/C(=C\c3cnc(-c4ccccc4)nc3)C2=O)cc1 | u | -20.3% | 56.2µM* | u | 2.2 | u
CCC(C)N1C(=O)/C(=C/c2ccc3c(c2)CCN3CCCCl)C(=O)NC1=S (configuration not stated) | 31.6µM* | u | u | 12.6µM* | 0.7 | u
NC[C@@H]1O[C@H](O[C@H]2[C@@H](O)[C@H](O[C@@H]3[C@@H](O)[C@H](N)C[C@H](N)[C@H]3O[C@H]3O[C@H](CO)[C@@H](O)[C@H](O)[C@H]3N)O[C@@H]2CO)[C@H](N)[C@@H](O)[C@@H]1O | -6.7% | -7.9% | 22.2% | 9.1%[59 µM] | -0.1 | -2.7%
CC(=O)OC1C(=O)[C@]2(C)C(O)CC3OC[C@]3(OC(C)=O)C2[C@@H](OC(=O)c2ccccc2)[C@]2(O)CC(O)C(C)=C1C2(C)C (some centres not stated) | -2.0% | -1.2% | -3.9% | x | 2.1 | 6.9%
CCC(=NC(C)c1ccccc1)c1c(O)[nH]c(=O)[nH]c1=O (configuration not stated) | x | -1.8% | 0.2% | x | 1.6 | -1.8%
CN1C(=O)C(O)N=C(c2ccccc2)c2cc(Cl)ccc21 (configuration not stated) | -6.1% | -4.8% | -8.7% | 21.7%[59 µM] | 2.5 | -3.4%
CCOc1cc2c(cc1OCC)-n1cccc1C(c1cccc([N+](=O)[O-])c1)NC2 (configuration not stated) | x | x | -4.4% | 50.1µM* | -0.6 | x
O=C(NC1(C(F)(F)F)Oc2ccccc2O1)N1CCC2(CC1)OCCO2 | u | -7.9% | -1.0% | 1.78µM* | 0.5 | 7.5%
O=C(Nc1ccc(Oc2ccccc2)cc1)c1ccc(F)c(S(=O)(=O)N2CCN(c3cccc(Cl)c3)CC2)c1 | 3.6% | -0.5% | x | -2.3%[59 µM] | x | u
CCCN1CCC[C@@H]2Cc3n[nH]cc3C[C@H]21 | -1.1% | -2.4% | x | 21.9%[12.7 µM] | x | 4.3%
CCCCn1c(C)c(C(=O)OCC)c2c(CN3CCCC3)c(O)ccc21 | x | x | -6.3% | 39.8µM* | 0.6 | x
Cc1cc(/C=C2\C(=O)NC(=O)N(c3ccccc3F)C2=O)c(C)n1-c1cc(C(=O)O)cc(C(=O)O)c1 | x | x | -18.2% | 10µM* | 11.4 | x
Cc1ccccc1N1CCN(Cc2ccc3c(c2)OCO3)CC1 | x | x | -5.8% | 7.94µM* | 0.6 | x
CCOP(=S)(OCC)Oc1nc(Cl)c(Cl)cc1Cl | u | -17.2% | 35.5µM* | -3.0%[0.501 µM] | 1.1 | u
NCCCP(=O)(O)CC1CCCCC1 | 7.6% | 5.2% | -5.0% | 40.2%[59 µM] | -1.5 | 4.5%
CCOC(=O)c1c(C)c(P(=S)(N2CCOCC2)N2CCOCC2)n(C)c1C | -3.0% | -0.1% | 31.6µM* | 6.31µM* | 0.5 | -4.2%
Cc1ccc2oc(-c3ccc(Cl)cc3)c(O)c(=O)c2c1 | u | -19.6% | x | 8.0%[59 µM] | x | -5.8%
Clc1ccc(C(Cn2ccnc2)OCc2csc3c(Cl)cccc23)c(Cl)c1 (configuration not stated) | x | x | x | 12.6µM* | x | x
Cc1ccccc1N1C(=O)NC(=O)/C(=C/c2ccc(N3CCOCC3)o2)C1=O | -25.3% | -2.5% | 8.3% | u | -1.4 | -4.6%
O=c1[nH]c(=O)n(CCC2=CCCCC2)c(O)c1C=NC1CCN(Cc2ccccc2)CC1 | -7.3% | 4.9% | 2.4% | 17.8% | 0.0 | 4.8%
COc1ccc(CCN)cc1OC | 13.1% | 19.2% | -10.5% | 49.4%[59 µM] | -0.3 | -4.9%
CN1C(=O)C(=Cc2ccc(-c3cccc(Cl)c3)o2)C(=O)N(C)C1=O | u | -24.7% | u | u | 3.7 | -4.3%
